Assay outcomes from PubChem BioAssay.
Sampled rows, rich in hits. Any-hit rate of the full collection: about 10%.
GPT2 inh: blocks human glutamate pyruvate transaminase 2. Q8TD30. Recombinant GPT2, coupled pyruvate oxidase/HRP Amplex Red fluorescence. Potency, µM (series often up to 57.7 µM), actives largely listed as inhibitors. 100,000 compounds, 0.25% hits. AID 1671188; further: nearly all actives have a fitted effect of over 60% in size
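Recombinant GPT2 (10ng/uL) with 250uM a-KG and 2mM L-alanine, 30 min at room temperature, in HEPES pH 7.5 buffer. Pyruvate detected by pyruvate oxidase/HRP/Amplex Red fluorescence after 30 min in the dark; AOA (50uM) as positive control.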
FLuc inh: Photinus pyralis luciferase inhibition; purified P. pyralis luciferase, luminescence, biochemical; Potency, µM (doses to about 115 µM), actives largely listed as inhibitors; 76,000 compounds, 2.5% hits; AID 1347043; further: nearly all actives have a fitted effect of over 65% in size
Target sequence (P08659 whole entry, looked up): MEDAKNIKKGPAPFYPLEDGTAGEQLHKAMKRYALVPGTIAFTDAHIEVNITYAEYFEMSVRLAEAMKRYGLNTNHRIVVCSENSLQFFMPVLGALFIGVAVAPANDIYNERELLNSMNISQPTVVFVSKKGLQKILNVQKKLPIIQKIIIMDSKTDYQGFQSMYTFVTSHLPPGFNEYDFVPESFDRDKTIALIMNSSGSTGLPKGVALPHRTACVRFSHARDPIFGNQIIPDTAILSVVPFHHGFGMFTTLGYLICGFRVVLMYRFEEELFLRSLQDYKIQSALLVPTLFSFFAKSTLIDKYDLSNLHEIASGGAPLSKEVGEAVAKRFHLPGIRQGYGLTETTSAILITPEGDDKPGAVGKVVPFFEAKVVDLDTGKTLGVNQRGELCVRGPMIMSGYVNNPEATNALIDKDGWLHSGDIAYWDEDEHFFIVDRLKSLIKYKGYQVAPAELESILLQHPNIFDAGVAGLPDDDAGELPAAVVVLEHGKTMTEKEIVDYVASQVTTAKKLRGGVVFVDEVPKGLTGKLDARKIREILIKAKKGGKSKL
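Purified 10nM P. pyralis luciferase with 10uM D-luciferin and 10uM ATP in 50mM Tris acetate pH 7.5, 10mM Mg acetate, 0.01% Tween-20, 0.05% BSA. qHTS titration; luminescence read by CCD imager.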
hNpr1 antagonist: blocks ANP-stimulated signaling of human Npr1 receptor; HEK293 hNpr1 GloSensor cGMP, ANP-stimulated luminescence; Potency, µM (highest dose often 46.3 µM), most hits filed as inhibitors; 76,000 compounds, 1.6% hits; calls by dose curve; further: nearly all actives have a fitted effect of over 60% in size
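Compound pre-incubated 30 min at room temperature on GloSensor-loaded HEK293 cells stably carrying hNpr1 and the pGS-40F cGMP biosensor. Stimulation uses hNppA at 0.1 nM final; luminescence is taken at baseline and 20 min post-agonist.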
NIH3T3 tox: NIH 3T3 cell cytotoxicity | 94,000 compounds, 4.3% hits | Potency, µM (doses to about 96.7 µM), hits mostly inhibitors | AID 1345082 | NIH 3T3 viability, CellTiter-Glo ATP luminescence, 48-72 h; further: nearly all actives have a fitted effect of over 55% in size
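Viability of NIH 3T3 cells after 48 or 72 hr compound treatment at 37 °C was assessed by CellTiter-Glo, with luminescence imaged following a 10 min room-temperature step.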
HEK cytotox: HEK 293 cell cytotoxicity; HEK 293 viability, ATP luminescence (CellTiter-Glo), 48-72 h; Potency, µM (doses to about 115 µM), hits mostly inhibitors; 94,000 compounds, 6.6% hits; further: nearly all actives have a fitted effect of over 60% in size
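HEK 293 cells seeded at 250 cells/well were exposed to compound for 48 or 72 hr at 37 degree Celsius. Viability taken as ATP content by CellTiter-Glo luminescence.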
Each line names hits and unclear results; the compound was inactive in the other large screens. Unless noted, the call rests on the fitted dose curve; in most records, active means well fitted curve in the direction sought with a large enough effect; inconclusive means small, poorly fitted or top-dose-only effect, or another doubt; inactive means no such curve, though single readings can be large; an effect the other way counts as inactive or inconclusive.

Cn1nc(C2CCN(C(=O)c3ccc4ccccc4n3)CC2)n(-c2ccccc2)c1=O	NIH3T3 tox inconclusive (no result: FLuc inh, hNpr1 antagonist)
Cc1ccccc1CN1CCc2nc(C(=O)N3CCOCC3)oc2CC1	FLuc inh inconclusive, hNpr1 antagonist inconclusive, NIH3T3 tox inconclusive, HEK cytotox inconclusive
Cc1cc(F)cc(CN2CCOc3cc([S+](=O)([O-])N(C)C)ccc3C2)c1	NIH3T3 tox 39.8µM, HEK cytotox 79.4µM
O=C(c1cc(F)ccc1F)N1CC(Oc2cccc(-c3nc(-c4ccccc4)no3)c2)C1	FLuc inh inconclusive, NIH3T3 tox inconclusive, HEK cytotox inconclusive
COCc1ccc2c(c1)c(OC(C)(C)C(=O)NCc1ccncc1)nn2Cc1ccccc1	NIH3T3 tox 28.2µM
COc1ccc(-c2cc(-c3cccnc3)c3cncn3c2)cc1OC	NIH3T3 tox 35µM, HEK cytotox inconclusive
Cc1nn(-c2ccccc2)c2c1C(C1CC1)N(C1CCN(C(=O)NC3CCCC3)C1)C2=O (stereo unspecified)	NIH3T3 tox inconclusive, HEK cytotox 45µM (no result: GPT2 inh, FLuc inh, hNpr1 antagonist)
COCc1ccc2c(c1)c(OC(C)(C)C(=O)NCCN(C)C)nn2Cc1ccccc1	NIH3T3 tox 89.1µM
CCOC(=O)c1ccc(NC(=O)c2ccc3c(c2)N(CC)C2CCCCN2C3=O)cc1 (stereo unspecified)	NIH3T3 tox inconclusive, HEK cytotox 35µM
O=C(C[C@@H]1CCNC[C@@H]1Cc1cc(-c2ccc(F)cc2)on1)NCc1ccco1	NIH3T3 tox inconclusive, HEK cytotox inconclusive
COc1ccccc1-c1cccc(C(=O)N2CCN(C(=O)c3ccccc3)CC2)c1	HEK cytotox inconclusive (no result: FLuc inh, hNpr1 antagonist)
O=C1Nc2ccccc2CC12CCN2Cc1ccc(OC(F)(F)F)cc1 (stereo unspecified)	NIH3T3 tox inconclusive, HEK cytotox 44.7µM
COCC(=O)N1CCC(Oc2nccnc2N2CCc3ccccc32)C1 (stereo unspecified)	FLuc inh 35µM
COc1ccccc1-c1cccc(C(=O)N2CCN(C(=O)c3ccccc3C)CC2)c1	NIH3T3 tox 35.5µM, HEK cytotox 31.6µM (no result: FLuc inh, hNpr1 antagonist)
COc1ccc(Nc2ccnc(N3CCC(NC(C)=O)CC3)n2)cc1	none (no result: FLuc inh, hNpr1 antagonist)
CC1=C[C@@H](CN2CCOCC2)[C@H](C(C)C)C[C@H]1Cc1nnc(-c2ccc(N(C)C)cc2)o1	NIH3T3 tox inconclusive, HEK cytotox inconclusive
O=C(c1cc2ccccc2[nH]1)N1CCC2(CC1)CN(c1ncccn1)CC2CO (stereo unspecified)	NIH3T3 tox inconclusive, HEK cytotox 79µM
COc1ccc(-c2cn3cc(C(=O)NCc4ccccn4)nc3s2)cc1	NIH3T3 tox inconclusive, HEK cytotox inconclusive (no result: FLuc inh, hNpr1 antagonist)
CO[C@H]1C(=O)N(C(C)C)[C@H]1C1CCN(S(=O)(=O)c2cccc3nsnc23)CC1	none (no result: FLuc inh, hNpr1 antagonist)
c1ccc2ncc(CN3CCC[C@H]3c3nc(-c4ccc(OC5CCCCC5)nc4)no3)cc2c1	hNpr1 antagonist inconclusive, NIH3T3 tox inconclusive, HEK cytotox inconclusive
CN(C)[S+](=O)([O-])c1ccc2c(c1)OCCN(Cc1cccc(Cl)c1)C2	NIH3T3 tox inconclusive, HEK cytotox 79.4µM
Cc1ccc2c(C)c(C(=O)N3C[C@@H](NS(C)(=O)=O)[C@H](C(C)C)C3)oc2c1	NIH3T3 tox inconclusive, HEK cytotox 44.7µM
CC1CCC2(C=O)C(CO)=CCCC2C1(C)CC(=O)O (stereo unspecified)	none (no result: FLuc inh, hNpr1 antagonist, NIH3T3 tox, HEK cytotox)
Cc1ccc(C(=O)NC2CCN(c3nc4ncccc4o3)C2)cc1 (stereo unspecified)	none (no result: FLuc inh, hNpr1 antagonist)
c1ccc(-c2ccc3ncc(Nc4ccc5c(c4)OCCO5)n3n2)cc1	GPT2 inh inconclusive, FLuc inh inconclusive, NIH3T3 tox inconclusive, HEK cytotox 89.1µM
COc1ccccc1-c1ccc(CN2CCN(c3cc(Cl)ncn3)C(=O)C2)cc1	NIH3T3 tox inconclusive, HEK cytotox 45µM
Cc1oc(-c2cccc(Oc3ccccc3)c2)nc1CN1CC[C@H](N(C)C)C1	NIH3T3 tox 79.4µM, HEK cytotox inconclusive
COc1ccc(CN2C[C@@H]3OCC(=O)N(c4ccccc4)[C@@H]3C2)cc1	hNpr1 antagonist inconclusive, NIH3T3 tox inconclusive, HEK cytotox inconclusive
O=C(c1c(-c2cncnc2)cc(=O)n2c1CCCC2)N1CCC(Cc2ccccc2)CC1	GPT2 inh inconclusive (no result: FLuc inh, hNpr1 antagonist)
CCc1cccc(NC(=O)Cn2c(-c3ccc(F)cc3)nc(C)c(CCO)c2=O)c1	NIH3T3 tox inconclusive, HEK cytotox inconclusive
O=C(NC1CCCCC1)c1ccc2nnc(Cc3ccco3)n2c1	none (no result: FLuc inh, hNpr1 antagonist)
COc1ccc(-c2cn3cc(C(=O)N4CCOCC4)nc3s2)cc1	NIH3T3 tox inconclusive, HEK cytotox 63.1µM (no result: FLuc inh, hNpr1 antagonist)
O=C(NCCc1ccccc1)c1nc2sccn2c1-c1ccc(F)cc1	NIH3T3 tox inconclusive, HEK cytotox inconclusive (no result: FLuc inh, hNpr1 antagonist)
Fc1ccccc1Nc1cnc2ccc(-c3ccccc3)nn12	GPT2 inh inconclusive, NIH3T3 tox inconclusive, HEK cytotox 100µM
CC(C)c1cnc(-c2ccncc2)[nH]1	none (no result: FLuc inh, hNpr1 antagonist)
Cc1ccc(C(=O)NC2CCCN(c3cc(-c4ccc(Cl)cc4)[nH]n3)C2)cn1 (stereo unspecified)	GPT2 inh inconclusive, FLuc inh inconclusive, NIH3T3 tox inconclusive, HEK cytotox 28µM
N#Cc1ccc(CN2CCC3(CC(c4cccc(C(F)(F)F)c4)=NO3)C2)cc1 (stereo unspecified)	NIH3T3 tox inconclusive, HEK cytotox inconclusive (no result: FLuc inh, hNpr1 antagonist)
COc1ccccc1-c1cccc(CN2CCCC(C(=O)NC(C)C)C2)c1 (stereo unspecified)	NIH3T3 tox 39.8µM, HEK cytotox inconclusive (no result: FLuc inh, hNpr1 antagonist)
CCOC(=O)c1cccc(NC(=O)N2CC[C@@H](CC(=O)NCCOC)[C@@H](CC)C2)c1	NIH3T3 tox inconclusive
Cc1ccc(CN(C)Cc2ccc(-c3ccccc3)cc2)cc1	NIH3T3 tox inconclusive, HEK cytotox inconclusive
C=CCCOC(=O)N1C[C@@H](C(N)=O)[C@@H]2Oc3c(C)cccc3[C@@H]21	NIH3T3 tox inconclusive (no result: GPT2 inh, FLuc inh, hNpr1 antagonist)
COc1cccc(CN2Cc3cc(NC(=O)c4ccccc4)ccc3OC(C)C2=O)c1OC (stereo unspecified)	NIH3T3 tox inconclusive, HEK cytotox inconclusive
CC1(c2ccccc2)N(Cc2cccnc2)C(=O)OC12CCN(C(=O)c1ccc(Oc3ccccc3)cc1)CC2 (stereo unspecified)	NIH3T3 tox inconclusive, HEK cytotox 25µM
Cc1ccc(-c2noc([C@@H]3Cc4nc[nH]c4CN3Cc3ccc(CO)o3)n2)cc1	FLuc inh 63µM
Cn1ncc2c(C(=O)NC3CC3)cc(-c3ccc([S+](C)(=O)[O-])cc3)nc21	none (no result: FLuc inh, hNpr1 antagonist)
O=C(Nc1ccccc1)N1CCC(C(=O)N2CCC(c3ccccc3)CC2)CC1	NIH3T3 tox inconclusive (no result: FLuc inh, hNpr1 antagonist)
O=C(C1CCCN1C(=O)c1ccccc1Cl)N1CCC(c2nc3ccncc3[nH]2)C1 (stereo unspecified)	none (no result: FLuc inh, hNpr1 antagonist)
Cc1ccc(-c2noc([C@@H]3Cc4nc[nH]c4CN3Cc3ccc(F)cc3)n2)cc1	FLuc inh 50µM, hNpr1 antagonist inconclusive, NIH3T3 tox 35µM, HEK cytotox 89µM
CCCNC(=O)N1CC(Oc2cccc(-c3nc(-c4ccccc4)no3)c2)C1	HEK cytotox 28µM
